This note sets out measurements from PubChem BioAssay.

The source made the active and inactive calls. Unless noted, no rule for the calls is given here.

Assay [1] has as its system Wnt5a (protein binding on small-molecule microarray). Briefly: small molecules binding Wnt5a protein – biophysical, small-molecule microarray, 635/667 nm fluorescence, primary screen (AID 1142).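 Also: fluorescence read at 667 nm with signal to noise per printed feature.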 The note with it: 635 nm fluorescence, higher = more signal.
A short description of assay [2]: ATP-based viability of Huh7 replicon cells – cell-based, CellTiter-Glo luminescence, basal, 48 h, cytotoxicity control for HCV replication inhibitor project, primary screen (AID 1143).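 Also: Huh7 hepatoma cells carrying a hepatitis C replication reporter with no stimulus; test concentration not given here.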 The note with it: higher = more signal, called active from +8 up or from −8 down. For orientation: In antiviral work, replicon cells carry a viral genome segment that copies itself.
The nature of assay [3]: Pseudomonas biofilm growth suppression – PAO1 strain, BacTiter-Glo luminescence, LB-PBS, primary screen (AID 1144). The note with it: P. aeruginosa PAO1 biofilm, 12 h, higher = more signal.
A short description of assay [4]: basal CRE-LacZ reporter activity in PC12 – cell-based, unstimulated, primary screen (AID 1145). The settings on record: no forskolin, luminescence, 4.5 h, higher = more signal, called active from +8 up or from −8 down.
A short description of assay [5]: forskolin-driven CRE-LacZ activity in PC12 – cell-based, CRE-LacZ reporter, forskolin-stimulated, primary screen (AID 1146).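 Also: PC12 cells with 6xCRE LacZ reporter stimulated by forskolin 10 µM; beta-galactosidase reporter signal reflecting CREB driven transcription.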 The settings on record: luminescence, 4.5 h, higher = more signal, called active from +8 up or from −8 down.
The target in assay [6] is Streptavidin (Streptomyces avidinii) (UniProt P22629). In words: compounds binding control protein streptavidin – biophysical, small-molecule microarray, 635/667 nm fluorescence, artefact control for SMM compound annotation, primary screen (AID 1147).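 Also: signal reflects streptavidin binding to arrayed compounds as a control protein.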 The note with it: higher = more signal.
Chain of Streptavidin (Streptomyces avidinii) (P22629 whole entry, looked up): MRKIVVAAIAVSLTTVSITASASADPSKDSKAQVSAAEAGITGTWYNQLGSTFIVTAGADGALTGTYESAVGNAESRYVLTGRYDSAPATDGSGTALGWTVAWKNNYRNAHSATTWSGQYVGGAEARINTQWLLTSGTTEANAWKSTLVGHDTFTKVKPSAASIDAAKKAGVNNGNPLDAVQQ
The nature of assay [7]: probe aInhba binding on compound microarray – biochemical, small-molecule microarray, 635/667 nm fluorescence, primary screen (AID 1148).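 Also: score merges 667nm spot fluorescence with signal-to-noise for antibody binding to printed compounds.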 The settings on record: higher = more signal.
The target of assay [8] is Torsin-1A (Homo sapiens) (UniProt O14656). Briefly: TOR1A wild-type binding on microarray – cell lysate, small-molecule microarray, lysate, 635/667 nm, primary screen (AID 1149). The settings on record: COS7 hTOR1A-WT lysate, 635 nm fluorescence, higher = more signal.
Chain of Torsin-1A (Homo sapiens) (O14656 whole entry, looked up): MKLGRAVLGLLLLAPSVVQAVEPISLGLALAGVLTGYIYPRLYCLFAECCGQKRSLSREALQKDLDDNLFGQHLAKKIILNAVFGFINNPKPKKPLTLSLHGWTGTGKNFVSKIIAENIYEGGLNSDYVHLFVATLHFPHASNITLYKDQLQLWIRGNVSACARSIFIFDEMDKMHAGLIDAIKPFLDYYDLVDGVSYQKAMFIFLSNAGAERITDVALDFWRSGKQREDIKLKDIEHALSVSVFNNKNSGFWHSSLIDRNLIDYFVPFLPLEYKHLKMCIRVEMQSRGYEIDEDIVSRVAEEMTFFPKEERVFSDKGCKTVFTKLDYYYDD
Assay [9] shares this target. In words: torsin A mutant lysate binding on microarrays – cell lysate, small-molecule microarray, COS7 lysate, 635/667 nm fluorescence, primary screen (AID 1150).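 Also: score pools 667 nm emission and signal to noise measuring lysate protein binding.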 The settings on record: COS7 hTOR1A mutant lysate, 635 nm fluorescence, higher = more signal.
Assay [10] concerns Sonic hedgehog protein (Shh). Briefly: Sonic hedgehog microarray binding compounds – biochemical, small-molecule microarray, 635/667 nm fluorescence, primary screen (AID 1151).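 Also: Shh protein binding to compounds spotted on small-molecule microarray slides; score combines spot fluorescence intensity with signal-to-noise across triplicate slides.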 The settings on record: 635 nm fluorescence, higher = more signal.
Assay [11] in a line: optical density shifts of acrAB sulA E. coli – strain DRC41, OD650, 48 h, E. coli filamentation inducer project, primary screen (AID 1152).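 Also: E. coli MC1000 strain DRC41 lacking acrAB efflux pump and sulA.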 The settings on record: higher = more signal, called active from +8 up or from −8 down.
Assay [12] can be described thus: probe aLefty1 binding on compound microarray – biochemical, small-molecule microarray, 635/667 nm fluorescence, primary screen (AID 1153).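 Also: score merges spot fluorescence with signal-to-noise ratio from the scanned slide images.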 The note with it: higher = more signal.
A short description of assay [13]: plasmodial surface anion channel blockers, osmotic lysis – cell-based, P. falciparum Indochina, OD700, 1 h, primary screen (AID 1154). The settings on record: P. falciparum Indochina infected RBC osmotic lysis, higher = more signal, called active from +8 up or from −8 down.
Assay [14] can be described thus: plasmodial surface anion channel blockers, osmotic lysis – cell-based, P. falciparum Indochina, OD700, 2 h, primary screen (AID 1155).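 Also: lysis reports solute entry through the parasite surface anion channel PSAC.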 The note with it: P. falciparum Indochina infected erythrocytes, higher = more signal, called active from +8 up or from −8 down.
Assay [15] in a line: changes in parasitized red cell lysis, either direction – P. falciparum Indochina, OD700, 3 h, PSAC antagonist project, primary screen (AID 1156). The note with it: P. falciparum-infected erythrocytes, osmotic lysis, higher = more signal, called active from +8 up or from −8 down.
The nature of assay [16]: plasmodial surface anion channel blockers, osmotic lysis – cell-based, P. falciparum Indochina, OD700, 18 h, primary screen (AID 1157). The note with it: P. falciparum Indochina infected erythrocytes, osmotic lysis OD700, 18 h; higher = more signal, called active from +8 up or from −8 down.
Assay [17] in a line: S6 kinase pathway phospho-S6 level changes – cell-based, A549, cytoblot, luminescence, serum-stimulated, primary screen (AID 1158).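 Also: serum-stimulated A549 lung adenocarcinoma cells; signal is phosphorylated S6 detected by cytoblot immunostaining with HRP secondary.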 The settings on record: 5 h, higher = more signal.
Assay [18] deals with NADPH oxidase 2 (Homo sapiens) (UniProt P04839). In words: compounds shifting NOX2 Amplex Red fluorescence – cell-based, HEK293-NOX2, PMA-stimulated, NOX inhibitor project, primary screen (AID 1159). Also: test concentration not given here. The note with it: 45 min, higher = more signal, called active from +8 up or from −8 down.
Chain of NADPH oxidase 2 (Homo sapiens) (P04839 whole entry, looked up): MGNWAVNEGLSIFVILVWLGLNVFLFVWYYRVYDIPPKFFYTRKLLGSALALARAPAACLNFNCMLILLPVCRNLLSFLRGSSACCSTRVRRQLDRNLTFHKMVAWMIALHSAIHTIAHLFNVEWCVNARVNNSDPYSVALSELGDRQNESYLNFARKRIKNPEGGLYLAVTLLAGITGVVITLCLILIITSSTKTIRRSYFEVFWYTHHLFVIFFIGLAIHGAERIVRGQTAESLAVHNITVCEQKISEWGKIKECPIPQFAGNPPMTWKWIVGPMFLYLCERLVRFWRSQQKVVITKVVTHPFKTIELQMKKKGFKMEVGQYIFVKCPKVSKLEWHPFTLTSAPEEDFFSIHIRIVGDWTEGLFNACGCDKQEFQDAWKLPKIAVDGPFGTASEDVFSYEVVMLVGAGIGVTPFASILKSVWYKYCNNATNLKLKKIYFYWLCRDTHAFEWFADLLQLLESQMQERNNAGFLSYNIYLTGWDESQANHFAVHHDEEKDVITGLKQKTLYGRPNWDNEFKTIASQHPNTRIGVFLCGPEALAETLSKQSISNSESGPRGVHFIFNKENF
Assay [19] has as its target NADPH oxidase 4 (Homo sapiens) (UniProt Q9NPH5). In words: compounds shifting NOX4 Amplex Red fluorescence – cell-based, HEK293-NOX4, tetracycline-induced, NOX inhibitor project, primary screen (AID 1160). The note with it: HEK293-NOX4, Amplex Red H2O2 fluorescence, 45 min; higher = more signal, called active from +8 up or from −8 down.
Assay [20] has as its target NADPH oxidase 5 (Homo sapiens) (UniProt Q96PH1). Briefly: compounds shifting NOX5 Amplex Red fluorescence – cell-based, HEK293-NOX5, NOX inhibitor project, primary screen (AID 1161). The note with it: HEK293-NOX5, ionomycin, 45 min, higher = more signal.

Chain of NADPH oxidase 5 (Homo sapiens) (Q96PH1 whole entry, looked up): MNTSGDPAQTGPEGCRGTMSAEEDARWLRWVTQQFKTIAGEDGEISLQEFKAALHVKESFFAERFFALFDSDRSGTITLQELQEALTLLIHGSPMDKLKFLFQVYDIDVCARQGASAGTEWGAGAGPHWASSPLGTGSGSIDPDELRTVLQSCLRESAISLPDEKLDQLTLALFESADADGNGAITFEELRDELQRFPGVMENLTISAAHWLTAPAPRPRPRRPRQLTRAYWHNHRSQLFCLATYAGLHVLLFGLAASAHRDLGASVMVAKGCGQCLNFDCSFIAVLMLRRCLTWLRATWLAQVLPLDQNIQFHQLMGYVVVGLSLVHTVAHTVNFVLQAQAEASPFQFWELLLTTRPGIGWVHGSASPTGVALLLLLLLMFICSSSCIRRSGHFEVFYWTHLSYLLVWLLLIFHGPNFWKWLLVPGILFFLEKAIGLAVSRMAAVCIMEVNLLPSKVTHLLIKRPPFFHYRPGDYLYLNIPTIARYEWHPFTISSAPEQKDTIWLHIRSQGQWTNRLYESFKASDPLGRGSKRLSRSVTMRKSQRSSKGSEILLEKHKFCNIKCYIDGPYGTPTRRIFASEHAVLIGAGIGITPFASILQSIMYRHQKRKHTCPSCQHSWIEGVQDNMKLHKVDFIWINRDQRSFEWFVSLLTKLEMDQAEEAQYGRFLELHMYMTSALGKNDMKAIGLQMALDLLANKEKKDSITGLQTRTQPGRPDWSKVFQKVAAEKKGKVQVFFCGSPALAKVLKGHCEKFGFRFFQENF
Chain of NADPH oxidase 4 (Homo sapiens) (Q9NPH5 whole entry, looked up): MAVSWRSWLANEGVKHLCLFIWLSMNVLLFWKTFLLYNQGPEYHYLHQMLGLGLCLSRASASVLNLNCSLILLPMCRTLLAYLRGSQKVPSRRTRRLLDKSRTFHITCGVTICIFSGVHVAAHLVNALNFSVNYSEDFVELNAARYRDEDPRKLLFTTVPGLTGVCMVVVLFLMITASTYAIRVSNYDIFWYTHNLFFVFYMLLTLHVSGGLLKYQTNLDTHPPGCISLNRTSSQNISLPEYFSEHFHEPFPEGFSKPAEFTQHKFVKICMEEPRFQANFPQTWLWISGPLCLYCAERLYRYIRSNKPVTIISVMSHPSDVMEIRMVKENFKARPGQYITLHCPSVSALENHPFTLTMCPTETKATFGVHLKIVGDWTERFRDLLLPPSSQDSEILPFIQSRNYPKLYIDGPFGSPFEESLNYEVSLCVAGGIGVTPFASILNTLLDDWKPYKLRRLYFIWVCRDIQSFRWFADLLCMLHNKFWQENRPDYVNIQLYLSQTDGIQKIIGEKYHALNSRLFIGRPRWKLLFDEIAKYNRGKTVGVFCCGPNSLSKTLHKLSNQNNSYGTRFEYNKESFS

Consider `CO[C@H]1COC(=O)CC=C[C@H](C)[C@H](OC)COC(=O)[C@@H](C)NC(=O)CC=C[C@@H]1C`, for which the composite z-score was -0.0492 in assay [1]; -0.201 in assay [6]; -0.179 in [7]; 2.9 in the assay with Torsin-1A (Homo sapiens) [8]; 1.82 with Torsin-1A (Homo sapiens) [9]; 2.06 in assay [10]. In assay [12], the composite z-score is -0.0939. Further, the z-score is -0.379 (inactive) in assay [2]; -0.727 (inactive) in [3]; 0.276 (inactive) in assay [4]; 0.314 (inactive) in [5]; -0.619 (inactive) in [11]; -0.89 (inactive) in assay [13]. The z-score in assay [14] was -1.35 (inactive); in assay [15] it was -0.14 (inactive); in assay [16], -1.92 (inactive); in assay [17], -0.365; in assay [18], -0.677 (inactive); in [19] it was 0.557 (inactive). Besides, the z-score in assay [20] was 0.197.
For `CCN1C(=O)[C@H]2[C@H]3[C@H](O)[C@H](O)CC(=NOC[C@@H](O)COCc4ccco4)[C@H]3CC[C@H]2C1=O`, the composite z-score in [1] is -0.13; in [6], -1.09; in [7], -0.241; with Torsin-1A (Homo sapiens) [8], 3.04; with Torsin-1A (Homo sapiens) [9] it was 2.87; in [10], 1.97. Moreover, the composite z-score in assay [12] is -0.22. Besides, the z-score is 0.337 (inactive) in assay [2]; -0.388 (inactive) in assay [3]; -0.926 (inactive) in assay [4]; -0.541 (inactive) in assay [5]; 0.537 (inactive) in assay [11]; -0.392 (inactive) in [13]. For the same compound, the z-score in assay [14] is -0.025 (inactive); in assay [15], -0.468 (inactive); in [16], 0.108 (inactive); in assay [17], -0.18; in assay [18] it was -7.58 (inactive); in [19] it was 0.0462 (inactive). The z-score in assay [20] worked out at 0.262.
In the case of `COC(=O)C1=C(C)N(Cc2ccccc2)C2=C3C(=O)OCC[C@@H]3[C@@](O)(C(=O)OC)C(=O)N2[C@@H]1c1ccccc1`, the composite z-score is 0.226 in assay [1]; 0.299 in assay [6]; -0.0221 in assay [7]; -0.154 with Torsin-1A (Homo sapiens) [8]; 0.319 with Torsin-1A (Homo sapiens) [9]; 0.404 in assay [10]. For the same compound, in assay [12], the composite z-score is -0.286. Besides, the z-score is -0.0119 (inactive) in assay [2]; -0.356 (inactive) in assay [3]; 4.9 (inactive) in [4]; -1.1 (inactive) in assay [5]; 0.884 (inactive) in assay [11]; 0.121 (inactive) in [13]. In addition, the z-score is 0.132 (inactive) in assay [14]; 0.0954 (inactive) in assay [15]; 0.126 (inactive) in assay [16]; 0.0012 in assay [17]; 0.0769 (inactive) in [18]; -0.0428 (inactive) in assay [19]. In assay [20], the z-score was 0.251.
Take `COc1ccc(COC(=O)NN=C2C[C@@H](O)[C@@H](O)[C@@H]3[C@@H]4C(=O)N(Cc5ccccc5)C(=O)[C@@H]4CC[C@@H]23)cc1`: the composite z-score in [1] is -0.0129; in assay [6], -0.323; in assay [7], 0.0785; with Torsin-1A (Homo sapiens) [8], -0.0532; with Torsin-1A (Homo sapiens) [9] it was 0.226; in [10] it was 0.111. For the same compound, the composite z-score in assay [12] is -0.0691. Besides, the z-score was -0.19 (inactive) in assay [2]; 0.99 (inactive) in assay [3]; -0.655 (inactive) in [4]; 0.426 (inactive) in assay [5]; 0.619 (inactive) in assay [11]; 1.48 (inactive) in assay [13]. In addition, the z-score was 0.363 (inactive) in assay [14]; -0.188 (inactive) in assay [15]; 0.648 (inactive) in assay [16]; -0.12 in assay [17]; -6.33 (inactive) in [18]; 0.284 (inactive) in assay [19]. Further, the z-score in assay [20] is -0.234.
